# Records with an inconclusive call do not appear. Where a call stands in place of a potency, no number is given. Calls of active or inactive are those of the source. The call rests on the fitted dose curve; in most records, active means well fitted curve in the direction sought with a large enough effect; inconclusive means small, poorly fitted or top-dose-only effect, or another doubt; inactive means no such curve, though single readings can be large; an effect the other way counts as inactive or inconclusive.
# Experiments:
# [1] = P-glycoprotein substrates identified in KB-8-5-11 adenocarcinoma cell line, qHTS therapeutic library screen (AID 1346987); further: nearly all actives have a fitted effect of over 65% in size; further: potency means the concentration at half of the fitted maximal effect
# Outline: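 P-gp-mediated resistance screen: KB-8-5-11 cells treated 72 h with compounds in dose-response. CellTiter-Glo viability.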
# [2] = NS1 protein of Zika virus - qHTS assay to identify small molecule inhibitors in human HEK 293 cells (AID 1347053); further: series mostly up to about 46 µM; nearly all actives have a fitted effect of over 55% in size
# Outline: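 HEK 293 cells pretreated with compound for 1 h, then infected with ZIKV MR766 (MOI 0.5) for 24 h at 37 C. NS1 detected by TR-FRET with two anti-NS1 antibodies; normalized to uninfected (0%) and infected (100%) wells.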
# [3] = qHTS of pediatric cancer cell lines to identify multiple opportunities for drug repurposing: Primary screen for TC32 cells (AID 1347089); further: nearly all actives have a fitted effect of over 60% in size; further: potency means the concentration at half of the fitted maximal effect
# Outline: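 A viability screen of TC32 cells was run over 48 h, with primary MIPE doses spanning 0.78 nM–46 µM and NPC doses 0.59 nM–46 µM. ATP luminescence (CellTiter-Glo) served as the read-out.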
# [4] = qHTS of pediatric cancer cell lines to identify multiple opportunities for drug repurposing: Primary screen for DAOY cells (AID 1347090); further: nearly all actives have a fitted effect of over 55% in size; further: potency means the concentration at half of the fitted maximal effect
# Outline: (§1)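 Eight- or eleven-point concentration series, 48 h treatment at 37 degrees C in growth media; readout CellTiter-Glo luminescence. Potency and efficacy were taken from the concentration-response curves.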
# [5] = qHTS of pediatric cancer cell lines to identify multiple opportunities for drug repurposing: Primary screen for SJ-GBM2 cells (AID 1347091); further: potency means the concentration at half of the fitted maximal effect
# Outline: as §1
# [6] = qHTS of pediatric cancer cell lines to identify multiple opportunities for drug repurposing: Primary screen for SK-N-MC cells (AID 1347093); further: potency means the concentration at half of the fitted maximal effect
# Outline: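 Metabolically active cells were quantified by ATP-dependent luminescence (CellTiter-Glo, 15 min at room temperature) following 48 h treatment. Cells had been plated at 500-1,000 per well and settled for 5 h beforehand.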
# [7] = qHTS of pediatric cancer cell lines to identify multiple opportunities for drug repurposing: Primary screen for BT-37 cells (AID 1347094); further: potency means the concentration at half of the fitted maximal effect
# Outline: (§2)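 Primary screen of approved and investigational compounds on cells in growth media at 37 degrees C, 5% CO2. MIPE set at 11-point and NPC set at 8-point dilutions; viability scored by ATP-based luminescence at 48 hours.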
# [8] = qHTS of pediatric cancer cell lines to identify multiple opportunities for drug repurposing: Primary screen for NB-EBc1 cells (AID 1347095); further: potency means the concentration at half of the fitted maximal effect
# Outline: as §2
# [9] = qHTS of pediatric cancer cell lines to identify multiple opportunities for drug repurposing: Primary screen for U-2 OS cells (AID 1347096); further: nearly all actives have a fitted effect of over 50% in size; further: potency means the concentration at half of the fitted maximal effect
# Outline: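 Cells (500-1,000/well) in growth media were settled 5 h at 37 degrees C, then given compounds for 48 h. Viability was read as CellTiter-Glo luminescence. Primary runs used MIPE at 11 points (0.78 nM-46 µM) and NPC at 8 points (0.59 nM-46 µM); follow-ups used 11 points.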
# [10] = qHTS of pediatric cancer cell lines to identify multiple opportunities for drug repurposing: Primary screen for Saos-2 cells (AID 1347097); further: nearly all actives have a fitted effect of over 40% in size; further: potency means the concentration at half of the fitted maximal effect
# Outline: as §2
# [11] = qHTS of pediatric cancer cell lines to identify multiple opportunities for drug repurposing: Primary screen for SK-N-SH cells (AID 1347098); further: nearly all actives have a fitted effect of over 65% in size; further: potency means the concentration at half of the fitted maximal effect
# Outline: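 Cells (500-1,000/well) rested 5 h, then received compounds for 48 h; metabolically active cells were measured by CellTiter-Glo luminescence. Final concentrations spanned up to 46 µM (MIPE, 11-point) or 0.59 nM-46 µM (NPC, 8-point) in primary screens, 11-point in follow-ups.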
# [12] = qHTS of pediatric cancer cell lines to identify multiple opportunities for drug repurposing: Primary screen for A673 cells (AID 1347092); further: nearly all actives have a fitted effect of over 45% in size; further: potency means the concentration at half of the fitted maximal effect
# Outline: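 Titration-based qHTS on A673 cells: MIPE compounds spanned 11 points (0.78 nM to 46 µM final), NPC compounds 8 points (0.59 nM to 46 µM final). Viability after 48 h was measured by ATP luminescence.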
SMILES,Potency [1],Potency [2],Potency [3],Potency [4],Potency [5],Potency [6],Potency [7],Potency [8],Potency [9],Potency [10],Potency [11],Potency [12]
OCc1ccccn1,inactive,inactive,inactive,inactive,inactive,inactive,inactive,inactive,inactive,inactive,inactive,–
O=C(c1ccc(F)cc1)C1CCN(CCn2c(=S)[nH]c3ccccc3c2=O)CC1,inactive,inactive,inactive,inactive,–,inactive,–,inactive,inactive,–,–,16.8 µM (active)
Cc1ccccc1OCC(O)CO (centres undefined),inactive,inactive,inactive,inactive,inactive,inactive,inactive,inactive,inactive,–,inactive,–
O=C(NCCc1c[nH]c2ccccc12)c1cccnc1,inactive,–,inactive,inactive,inactive,inactive,inactive,inactive,inactive,inactive,inactive,inactive
CCOc1ccccc1C(N)=O,inactive,–,inactive,inactive,inactive,inactive,inactive,inactive,inactive,inactive,30.7 µM (active),inactive
CCC(CC)(CC(=O)Nc1cccc(/C=C/c2nc(C3CCC3)cs2)c1)C(=O)O,inactive,–,inactive,inactive,inactive,–,inactive,inactive,inactive,inactive,inactive,inactive
CN(C)CCC[C@@]1(c2ccc(F)cc2)OCc2cc(C#N)ccc21,inactive,–,inactive,inactive,inactive,–,inactive,inactive,inactive,inactive,–,inactive
C[C@@]12C(=O)OC(=O)[C@]1(C)C1CCC2O1,3.12 µM (active),–,6.64 µM (active),3.35 µM (active),2.37 µM (active),2.37 µM (active),–,2.37 µM (active),3.35 µM (active),1.5 µM (active),–,6.68 µM (active)
C#C[C@]1(O)CC[C@H]2[C@@H]3CCC4=Cc5oncc5C[C@]4(C)[C@H]3CC[C@@]21C,4.61 µM (active),inactive,inactive,inactive,–,–,–,–,inactive,–,inactive,–
N/C(=N\N=C\c1ccc(Cl)cc1)N/N=C/c1ccc(Cl)cc1,inactive,inactive,inactive,–,–,–,–,–,inactive,–,–,–
COc1cc([C@H]2Oc3cc([C@H]4Oc5cc(O)cc(O)c5C(=O)[C@@H]4O)ccc3O[C@@H]2CO)ccc1O,inactive,inactive,–,inactive,inactive,33.5 µM (active),inactive,inactive,inactive,–,inactive,–
NCCNc1cccc2ccccc12,inactive,–,inactive,inactive,inactive,–,inactive,inactive,inactive,–,inactive,inactive
CCc1oc2ccccc2c1C(=O)c1cc(Br)c(O)c(Br)c1,inactive,inactive,inactive,–,–,–,inactive,–,inactive,–,19.4 µM (active),–
O=C(CCCN1CC=C(n2c(=O)[nH]c3ccccc32)CC1)c1ccc(F)cc1,inactive,inactive,–,inactive,inactive,–,–,inactive,–,inactive,inactive,–
CCOC(=O)[C@@](C)(N)Cc1ccc(O)c(O)c1,inactive,inactive,21 µM (active),–,inactive,–,inactive,inactive,inactive,–,–,–
CN1CCC[C@@H]1CCO[C@](C)(c1ccccc1)c1ccc(Cl)cc1,inactive,inactive,inactive,–,21.1 µM (active),29.9 µM (active),–,–,inactive,21.1 µM (active),15.4 µM (active),–
CCCCCCCC/C=C\CCCCCCCCN,inactive,–,inactive,inactive,inactive,inactive,inactive,inactive,inactive,inactive,inactive,inactive
O=C(O)Cc1csc(-c2ccc(Cl)cc2)n1,inactive,–,inactive,inactive,inactive,inactive,inactive,inactive,inactive,inactive,inactive,inactive
C[C@H]1O[C@@H](O[C@H]2CC[C@@]3(C)[C@H](CC[C@@H]4[C@@H]3C[C@@H](O)[C@]3(C)[C@@H](C5=CC(=O)OC5)CC[C@]43O)C2)C[C@H](O)[C@@H]1O[C@H]1C[C@H](O)[C@H](O[C@H]2C[C@H](O)[C@H](O[C@@H]3O[C@H](CO)[C@@H](O)[C@H](O)[C@H]3O)[C@@H](C)O2)[C@@H](C)O1,0.651 µM (active),–,0.374 µM (active),0.266 µM (active),0.0841 µM (active),0.168 µM (active),0.123 µM (active),0.188 µM (active),–,–,–,0.266 µM (active)
OCCOCCN1CCN(C2=Nc3ccccc3Sc3ccccc32)CC1,inactive,–,inactive,inactive,inactive,inactive,inactive,inactive,inactive,inactive,inactive,inactive
COc1cc(C(=S)N2CCOCC2)ccc1O,inactive,–,inactive,inactive,inactive,–,inactive,inactive,inactive,–,–,inactive
NC(=O)n1c(O)c(C(=O)c2cccs2)c2cc(Cl)ccc21,inactive,inactive,inactive,–,15 µM (active),–,–,16.8 µM (active),inactive,–,–,–
Cc1cccc(C)c1NC(=O)CN1CCCC1,inactive,–,inactive,inactive,inactive,inactive,inactive,inactive,inactive,inactive,inactive,inactive
CCCCCCCCCCCCOCCOCCOCCOCCOCCOCCOCCOCCOCCO,3.26 µM (active),inactive,–,16.8 µM (active),–,–,19.5 µM (active),21.1 µM (active),inactive,–,inactive,21.1 µM (active)

# From PubChem BioAssay (NCATS)
